# Source: ChEMBL document CHEMBL3988442, “University of Dundee, Small-Polar-MMV Screening Library” (2021)
# In all, about 48,000 compounds went through this assay and about 13,000 (27%) showed an effect of 50% or more. The list shows a part of the results.
# Test system: Wolbachia pipientis
# Assay: Anti-Wolbachia Cell-Based Screen
# Assay type: functional
# Parameters: scale not given: in the data most compounds retested in dose-response had high values
# Details: 5 µM
row,SMILES,Percent Effect [%]
1,CCc1cnc(C)nc1NC(CC)c1cnn(C)c1 (stereo not drawn),-1.737
2,O=C(O)C(F)(F)F.O=C(O)C(F)(F)F.c1cc(CN2CC[C@@H]3[C@@H](CO[C@H]3CN3CCOCC3)C2)cs1,92.79
3,Cn1cnc2c1C(COCc1ccccc1)N(Cc1ccccn1)CC2.O=C(O)C(F)(F)F.O=C(O)C(F)(F)F (stereo not drawn),9.45
4,COc1ccc(CCNC2CCCN(c3ccc(C)nn3)C2)cc1 (stereo not drawn),-3.788
5,CC(=O)NC(C)C(=O)Nc1ccc(OCc2cccc(F)c2)cc1C (stereo not drawn),-4.537
6,CC(C)CCN1CN=C(NS(=O)(=O)c2ccc(F)cc2)NC1,13.74
7,Cc1ccc(CNC(=O)CN2CCN(CC(O)C3CC3)CC2)cc1.Cl.Cl (stereo not drawn),-4.273
8,O=C(NCCNc1ncccn1)c1ccc(Cl)s1,24.49
9,CCCC(=O)NCC(=O)Nc1cc(F)ccc1SCC(F)F,9.844
10,CSc1ccc(CNc2ccccc2CN2CCC(O)CC2)cc1,-4.512
11,CCNC(=O)C1CCCN(c2ccc(C#N)cc2C(F)(F)F)C1 (stereo not drawn),-8.319
12,CCn1cc(CN2CCCN(C(=O)c3ccc(C)o3)CC2)cn1,126.6
13,Cc1n[nH]c(=O)c2c(NC(=O)CN3CCC(O)CC3)oc(C)c12,10.48
14,CC(C)CNC(=O)c1cn(C(C)C)cc2c(=O)[nH]nc1-2,135.5
15,CCCN1CCC(NCc2cccc(CN3CCOC(C)C3)c2)CC1 (stereo not drawn),27.7
16,CCNS(=O)(=O)c1ccc2c(c1)c(=O)n(CC)c(=O)n2CC,90.08
17,CCOCC(O)CN1CCN(C(=O)CC(C)(C)C)CC1 (stereo not drawn),2.808
18,Cc1ccc(NC2CCN(C(=O)CCc3cscn3)CC2)nn1,118.6
19,CN(C)CCNC(=O)Cn1cnc2cc(NC(=O)C3CC3)ccc21,109.1
20,CN1CCN(C2CCN(CCOc3cccc(Cl)c3)CC2)C1=O,94.86
21,Cc1cccc(CN2C[C@@H]3CN(C(=O)c4ccsc4)C[C@@H]3C2=O)c1,0.6245
22,CN(Cc1ccc(N2CCCCC2)cc1)Cc1noc(C(C)(C)C)n1,16.16

row,SMILES,Percent Effect [%]
1,CN(C)C(=O)N1CCC(c2nc3ccc(N4CCCC4)cn3n2)CC1.O=C(O)C(F)(F)F,-5.461
2,NC(=O)Cn1c(SCc2noc(-c3ccsc3)n2)nnc1C1CC1,7.901
3,Cc1csc(N2CCN(C(=O)Cc3ccc(C)s3)CC2)n1,9.508
4,COc1ncccc1NC(=O)NCC1CCS(=O)(=O)C1 (stereo not drawn),-8.215
5,Cc1[nH]nc(CCC(=O)N2CCc3ncnc(NCCO)c3CC2)c1C,77.14
6,CCOC(=O)c1nnc2ccccc2c1N1CCN(CC)CC1,-7.556
7,N[C@@H]1c2ccccc2C2(CCN(C(=O)c3ccc(=O)[nH]c3)CC2)[C@H]1O,2.656
8,Cn1cc(CN2CCc3ccc(=O)n(Cc4ccncc4)c3CC2)cn1.O=C(O)C(F)(F)F.O=C(O)C(F)(F)F,104.6
9,CC1CS(=O)(=O)CCN1Cc1ccccc1N(C)C (stereo not drawn),-2.207
10,Cc1csc(N2CCN(Cc3ccccn3)CC2C)n1 (stereo not drawn),18.1
11,F[C@@H]1CN(CC2CC2)C[C@@H]1OCc1nc2ncccc2[nH]1,-13.13
12,CN1CCN(Cc2ccccc2CNC(=O)c2cc(Br)ccc2F)CC1,-18.53
13,Cc1nccc(C2CN(Cc3cc[nH]n3)CCO2)n1 (stereo not drawn),-9.06
14,Cc1c(NC(=O)CN2CCC(Oc3cnccn3)CC2)cnn1C,146
15,FC(F)(F)c1c[nH]c(C2CCN(c3ncccn3)CC2)n1,-5.698
16,O=C(c1ccc(C2CCCO2)s1)N1Cc2ccccc2C1 (stereo not drawn),-6.563
17,COCCN1CC(C(=O)N(C)Cc2cc(-c3cccnc3)no2)CC1=O (stereo not drawn),-16.5
18,CC(Nc1cccc(CN2CCOC2=O)c1)C(=O)Nc1ccccc1F (stereo not drawn),-4.647
19,CC(C)n1c(=O)c2ccccc2n(CCN(C)C)c1=O.Cl,91.55
20,Cc1cnn(CC(=O)N2CCCN(Cc3cnn(C(C)C)c3)CC2)c1,117.3
21,Cc1cnn(CC2CCN(CC(O)CN3CCC(C)CC3)CC2)c1 (stereo not drawn),0.7757
22,COC(=O)CC1CN(Cc2ccn(-c3ccc(F)cc3)n2)CCO1 (stereo not drawn),-16.13

row,SMILES,Percent Effect [%]
1,CCN1CCCC1CN(Cc1cc[nH]n1)CC1CCN(CCOC)CC1 (stereo not drawn),-0.05242
2,CC(C)CN1C[C@@H]2OCC(=O)N(Cc3nccn3C)[C@@H]2C1,0.1712
3,COC(=O)c1sccc1S(=O)(=O)N1CCC(Oc2cccnn2)CC1,13.23
4,COCCN1CCOCC12CCN(Cc1ccn(C)n1)CC2.O=C(O)C(F)(F)F.O=C(O)C(F)(F)F,-14.13
5,O=C1CCC(c2nc(C3CCNCC3)no2)N1 (stereo not drawn),104.8
6,c1ccc(-c2nc(CN3CCCC3Cn3cncn3)cs2)cc1 (stereo not drawn),-3.695
7,CCS(=O)(=O)N(C)C1CCN(C(=O)c2cc(C)cc(C)c2)CC1,4.174
8,OCC1CCN(c2ccc(NCc3ccsc3)nc2)CC1,-9.25
9,CN1CC2(CCN(CCOCCO)CC2)CC(c2ccccc2)C1=O (stereo not drawn),-8.792
10,Cc1ccccc1CC(=O)NCCNc1nccc(C(F)(F)F)n1,-4.75
11,Cl.Cn1nc(C2CCCN(Cc3ccccc3)C2)c2nccnc21 (stereo not drawn),128.3
12,O=C(NCC1CC1)C1CCC2(CCN(C(=O)c3ccncc3)CC2)O1.O=C(O)C(F)(F)F (stereo not drawn),111.8
13,O=C(c1ccc2[nH]nnc2c1)N1CCC(Nc2cccnn2)CC1,101.2
14,CCOCC1CN(C(=O)c2cccs2)Cc2nn(C)cc21 (stereo not drawn),-4.192
15,Cc1cc(N2CCN(C(=O)CCc3scnc3C)CC2)cc(C)n1,13.55
16,O=c1oc(-c2ccc(F)cc2)nn1CC1CCCCO1 (stereo not drawn),-16.49
17,COC(=O)N1CCCC(C(=O)N2CCCCC2)C1 (stereo not drawn),-8.373
18,CC(C)(NCC(=O)N1CCCC(C(N)=O)C1)c1ccc(Cl)cc1 (stereo not drawn),1.343
19,Cc1ccc(NC2CCN(C(=O)CCc3ccncc3)CC2)nn1,118.5
20,Fc1ccc(CCN2CCC(c3nnc(-c4cccnc4)o3)CC2)cc1,-17.22
21,O=C(NCCCN1CCCC1=O)c1ccc(-n2ccc3ccccc32)s1,114.9
22,CC(C(=O)N1CCCN(c2ccccc2C#N)CC1)n1cccn1 (stereo not drawn),129.1

row,SMILES,Percent Effect [%]
1,Cn1ccnc1CN1CCC2(CC1)CN(c1ccccc1)C(=O)CO2.O=C(O)C(F)(F)F,-5.115
2,CC(C)[C@@H]1CN(C(=O)c2ccsc2)C[C@H]1C(=O)O,124.9
3,Cn1cc(CN2CCc3c(nnn3C)C2COCc2ccccc2)cn1.O=C(O)C(F)(F)F (stereo not drawn),-8.957
4,CCCc1nc(CNc2cc(CS(C)(=O)=O)ccc2Cl)no1,-7.067
5,Cc1cccnc1CN1CCN(C(=O)CCn2ccc(=O)[nH]c2=O)CC1,-10.51
6,CN1CCOC(C(=O)Nc2ccc3c(c2)nc(C(C)(C)C)n3C)C1 (stereo not drawn),1.099
7,Cc1cc(CNC2CCc3nc(C(C)C)nn3C2)on1 (stereo not drawn),128.3
8,Cc1ccc(Oc2ccc(NC(=O)NCC3CCOC3)cn2)cc1C (stereo not drawn),-4.291
9,CC(C)(C)OC(=O)Cn1nc(C2CC2)cc(C(F)(F)F)c1=O,2.885
10,Cc1cccc(C)c1OC1CN(C(=O)C2CCN(C(=O)N(C)C)CC2)C1,-8.295
11,CN(CCS(=O)(=O)c1cc(Cl)ccc1Cl)CC(=O)Nc1ccc(F)cc1,-4.797
12,COc1cc(F)ccc1N1CCN(Cc2nnc(C3CC3)o2)CC1,-5.388
13,CCS(=O)(=O)N1CCC(CSc2ccccc2)C1 (stereo not drawn),-7.795
14,O=C(NC1CC1)c1nc2c(o1)CN(c1ncccn1)C2,-9.105
15,O=C(NCC1CC1)C1CCC2(CCN(C(=O)c3ccco3)CC2)O1 (stereo not drawn),87.87
16,O=S(=O)(N(Cc1ccccn1)C1CC1)N1CCCC1c1ccco1 (stereo not drawn),17.98
17,Cc1nccn1-c1ccc(CN2CC3C[C@@H](O)CN3C[C@@H]2C)cc1 (stereo partly drawn),108
18,COc1cccc(C(=O)NCc2ccccc2S(=O)(=O)N(C)CCO)c1,1.796
19,O=C(CCc1cc2n(n1)CCCN(Cc1ccccc1F)C2)NC1CC1,0.7471
20,COc1ccc(CNC(=O)NCc2c(C)cc(C)[nH]c2=O)cc1,-8.384
21,COc1ccc(CN2CCn3cncc3C2)cc1Cn1cncn1,18.87
22,COCCN1CCN(CCS(=O)(=O)c2cccc(OC)c2)CC1,2.005

row,SMILES,Percent Effect [%]
1,Cc1ccccc1CC1(CO)CCCN(c2ncccc2C#N)C1 (stereo not drawn),0.9317
2,CCSCCN1CCCN(S(C)(=O)=O)CC1,101
3,COc1ccc(C[C@H]2CN(c3nnc(C)s3)CC[C@H]2OC)cc1.O=C(O)C(F)(F)F,100.4
4,COc1ccc(NC(=O)N2CCCCC2c2ncc[nH]2)cc1 (stereo not drawn),18.67
5,COc1cccc(CNC2CCCOc3cc(C)ccc32)n1 (stereo not drawn),-12.28
6,CCS(=O)(=O)N1CCC2(CC1)c1ncc(-c3cccnc3)n1CCN2C,107
7,CN(C)CC(c1ccccc1)N(C)C(=O)c1cccc(NCC(=O)O)c1 (stereo not drawn),104.1
8,COc1cccc(CN2C[C@H]3CCNCC[C@H]3S2(=O)=O)c1,18.94
9,CCc1ncc(C(=O)N(C)CCc2nc3cc(OC)ccc3[nH]2)cn1,4.765
10,O=C(CCc1cn[nH]c1)N1C[C@H](CO)C[C@H](CN2CCOCC2)C1,-1.636
11,Cc1occc1CN(C)C(=O)Nc1ccc(=O)n(C)c1,5.737
12,COCC(=O)NCCn1ccc2c(OC)cccc21,-0.7831
13,CCC(=O)N1CCCC(C(=O)N2CCN(c3cnn(C)c(=O)c3)CC2)C1 (stereo not drawn),6.032
14,CN1CCC(N2CCN(C(C(=O)O)c3cccc4c3OCC4)CC2)CC1 (stereo not drawn),-2.868
15,CCOCCCC(=O)N(C)C(c1cccc(F)c1)c1ccccn1 (stereo not drawn),89.97
16,Cc1cccc(C(=O)NCC(O)c2ccc(F)cc2F)c1 (stereo not drawn),14.48
17,Cn1c(C(=O)N2CCC(C(=O)N3CCCC3)CC2)c(Cl)c2ccccc21,1.615
18,Cc1csc(CN2CCC[C@]3(C[C@H](OCC4CC4)CO3)C2)n1,94.91
19,Cc1ccoc1-c1nnc(CNCC2CCCN2c2cccnn2)o1 (stereo not drawn),10.61
20,CC1CN(c2ncnc3sccc23)CCN1c1nccs1 (stereo not drawn),102.8
